Laboratory results taken from PubChem BioAssay.

Assay: modulators of S6 phosphorylation in cells, primary screen, cell-based, A549, cytoblot, luminescence, serum-stimulated (AID 1158);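 further: serum-stimulated A549 lung adenocarcinoma cells; signal is phosphorylated S6 detected by cytoblot immunostaining with HRP secondary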
Settings: A549 phospho-S6 cytoblot, 5 h, higher = more signal

Structure (SMILES) | z-score
O=C1C2C=CC(C(O)c3ccco3)N(Nc3ccccc3)C2C(=O)N1c1ccccc1 (stereo not given) | -0.647
CCOC(=O)C[C@H]1[C@H](OC(=O)c2ccc(-c3ccccc3)cc2)[C@@H](NC(=O)Cc2ccc(OC)cc2)c2cc(OCCCO)ccc2N1C(=O)Cc1ccc(OC)cc1 | 0.911
CCOC(=O)C1=CC[C@@H](c2ccccc2)N(S(=O)(=O)c2ccc(C)cc2)[C@H]1c1cccc(OC)c1 | -0.245
CN1C=C(C(=O)OCCS(C)(=O)=O)C(C(=O)OCCS(C)(=O)=O)=CC(c2ccc(CO)cc2)=CC1c1cccs1 (stereo not given) | 0.0225
COC(=O)C(CC#Cc1ccc2c(c1)[C@]1(C(=O)N2)[C@H](c2ccc(OCCO)cc2)N2[C@H](c3ccccc3)[C@H](c3ccccc3)OC(=O)[C@H]2[C@@H]1C(=O)N1CCN(c2ncccn2)CC1)C(=O)OC | -0.454
